Source: PubChem BioAssay (National Center for Advancing Translational Sciences (NCATS))
Hits are enriched below; roughly 3.7% of the tested compounds scored in any of these assays.
miR-21 act = qHTS Assay for Modulators of miRNAs and/orActivators of miR-21; HeLa miR-21 FLuc reporter, luciferase, 48 h; Potency, µM (titrated, usually from 38.3 µM), usual class: activators; 340,000 tested, under 10 active;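 further: miR-21 action dims this reporter so a rising signal means less miR-21 action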
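Using DMEM plus 10% FBS, HeLa miR-21-FLuc cells are incubated with test compounds (final up to about 40uM) for 48 hours; firefly luciferase signal is then imaged following reagent-mediated lysis.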
IL2 activator = qHTS of IL-2 Activators | IL-2 activation reporter assay, cell-based qHTS; stimulated with anti-CD3/CD4/CD28 beads; in transgenic mouse T cells | activation, % (series mostly up to about 46 µM) | actives 0.065% (n = 360,000); in the data active means activation above about 50%; inconclusive means mostly about 30% to 49%
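Screening format: compound pinned onto unstimulated transgenic mouse T cells, 60 min incubation, then anti-CD3/anti-CD4/anti-CD28 bead stimulation for 18 hours at 37 degrees C, followed by EGFP and DsRed detection.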
Nrf2 inh = Nrf2 qHTS screen for inhibitors; A549 ARE-Fluc reporter, luciferase luminescence, 18-24 h; Potency, µM (doses to about 46 µM), hits mostly inhibitors; actives 2.1% (n = 360,000); further: nearly all actives have a fitted effect of over 60% in size
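Cells were seeded and rested 2 h, then exposed to compounds for 18-24 h. CellTiter-Fluor was read first as a viability measure. BugLite was added 15 min before the final luminescent read of ARE-luciferase activity in A549 cells.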
ClpP mod = qHTS Assay for Activators of ClpP; purified B. subtilis ClpP, FRET peptide cleavage, 20 min; Potency, µM (doses to about 57.5 µM); actives 1.9% (n = 340,000); AID 651965, 2013; active means well fitted falling curve with a large enough effect; inconclusive means small, poorly fitted or top-dose-only effect; inactive means no such curve, though single readings can be large or run the other way; further: the source files actives as falling curves though it sought activators and does not explain the sign; nearly all actives have a fitted effect of over 65% in size
Target sequence (P80244 whole entry, looked up): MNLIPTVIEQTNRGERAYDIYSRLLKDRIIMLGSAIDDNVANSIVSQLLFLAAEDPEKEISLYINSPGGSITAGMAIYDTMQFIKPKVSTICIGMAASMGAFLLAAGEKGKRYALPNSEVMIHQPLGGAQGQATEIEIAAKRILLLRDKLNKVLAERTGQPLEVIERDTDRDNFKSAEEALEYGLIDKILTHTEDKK
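Buffer: 100 mM Tris/HCl pH8, 100 mM KCl, 0.05% low protease BSA, 2.5% glycerol, 0.01% Tween-20. ClpP 10 microg/mL final; 20 min RT; delta FRET normalized to ADEP and DMSO controls.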
A549 viability = Nrf2 qHTS screen for inhibitors: counterscreen for cytotoxicity; Potency, µM (series often up to 46 µM), actives largely listed as inhibitors; A549 ARE-Fluc cells, CellTiter-Fluor viability, 18-24 h; actives 0.16% (n = 390,000); AID 504648, 2011
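A549 ARE-Fluc cells in 5% FBS OPTI-MEM, 5000 cells/well, rested 2 h then exposed to compounds in concentration-response for 18-24 h at 37 °C. Viability by CellTiter-Fluor fluorescence (Ex 405/Em 525) after 30 min; luciferase luminescence (BugLite, 15 min, RT) read afterwards.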
Nrf2 activator = qHTS of Nrf2 Activators; actives 0.31% (n = 410,000); Potency, µM (series often up to 46.1 µM), actives largely listed as activators; AREc32 ARE-luciferase reporter (MCF7-derived line), luminescence, 24 h; further: nearly all actives have a fitted effect of over 65% in size
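Luciferase luminescence (Steady-Glo, 30 min at room temperature) served as the read-out of ARE activation in AREc32 cells treated with compounds for 24 hr at 37 deg C.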
Each line names hits and unclear results; the compound was inactive in the other large screens. Unless noted, the call rests on the fitted dose curve; in most records, active means well fitted curve in the direction sought with a large enough effect; inconclusive means small, poorly fitted or top-dose-only effect, or another doubt; inactive means no such curve, though single readings can be large; an effect the other way counts as inactive or inconclusive.

Cc1cc(N(CCCl)CCCl)ccc1C=NNC(=O)Cc1cc(=O)oc2cc(O)ccc12	Nrf2 inh inconclusive, ClpP mod 28µM (no result: miR-21 act)
CCCCC(=O)N/N=C/c1c(O)n(CC)c(=S)[nH]c1=O	none
CN1CCN(c2ccc([N+](=O)[O-])c3no[n+]([O-])c23)CC1	miR-21 act inconclusive, Nrf2 inh inconclusive, A549 viability 23µM
COc1ccc2cc1Oc1ccc(cc1)C[C@H]1c3cc(c(OC)cc3CCN1C)Oc1c(OC)c(OC)cc3c1[C@@H](C2)N(C)CC3	none (no result: miR-21 act)
O=C(O)c1ccc([N+](=O)[O-])c([N+](=O)[O-])c1	Nrf2 activator inconclusive (no result: miR-21 act, ClpP mod)
O=C(CCCc1nc(-c2ccc(Cl)cc2)no1)NCC1CCCO1 (stereo not given)	Nrf2 inh 13µM
O=C(O)CSCC(=O)N(Cc1ccccc1)c1nc(-c2ccccc2)c(-c2ccccc2)s1	Nrf2 inh inconclusive
Cc1ccc(Cl)cc1N1CCN(CCN)CC1	none
CCCOC(=O)c1c(C)oc2c1cc(NS(=O)(=O)c1ccc(OCC)cc1)c1ccccc12	Nrf2 inh inconclusive (no result: IL2 activator)
COC(=O)c1ccc(CSc2nc3c(cnn3-c3ccc(C)cc3)c(=O)[nH]2)o1	Nrf2 inh 23µM
O=[N+]([O-])c1ccc(N(CCO)CCO)c2c1no[n+]2[O-]	none (no result: miR-21 act, Nrf2 inh, A549 viability)
O=C(CSc1nnc(NC(=O)c2cc(Br)ccc2Cl)s1)NCC1CCCO1 (stereo not given)	Nrf2 activator inconclusive
COc1cc2c(ccc3c4cc(OC)c(OC)cc4c[n+](C)c23)cc1O	Nrf2 inh inconclusive (no result: miR-21 act)
Oc1cc2c(cc1CN1CCN(c3ccccc3F)CC1)OCO2	none (no result: ClpP mod)
Cc1ccc(-n2nc3c(N4CCC(C(=O)NCCc5ccccc5)CC4)nnc(C)c3c2C)cc1	ClpP mod inconclusive (no result: IL2 activator)
CCOP(=O)(OCC)C(NC(=O)c1cccc([N+](=O)[O-])c1)C(Cl)(Cl)Cl (stereo not given)	ClpP mod 32µM
Cc1cc(N(CCCl)CCCl)ccc1/C=N/NC(=O)c1ccco1	Nrf2 inh inconclusive
CN1CCN(c2ccc([N+](=O)[O-])c(N/N=C3\CN4CCC3CC4)c2)CC1	A549 viability 21µM
Cc1ccc(CNC(=O)CCCn2c(=O)c3sccc3n(CC(=O)Nc3c(C)cccc3C)c2=O)cc1	none (no result: IL2 activator)
CCCCCCC(=O)N/N=C/c1c(O)n(CCCC)c(=S)[nH]c1=O	Nrf2 inh 21µM (no result: ClpP mod)
Cc1ccc(Cl)cc1N1CCN(C(=O)c2cn(C)c(=O)c3c2c2ccccc2n3C)CC1	Nrf2 inh inconclusive, ClpP mod 28µM
Cc1cccc(OCC(=O)N2CCN(Cc3cccnc3)CC2)c1	ClpP mod 28µM
CCCCCCn1c(O)c(C=Nc2ccccc2N2CCOCC2)c(=O)[nH]c1=S	IL2 activator 59
COc1ccc(Cc2nccc3cc(OC)c(OC)cc23)cc1OC	Nrf2 inh 15µM
O=C(Cc1coc2cc3c(cc12)CCC3)OCC(=O)N1CCCC1=O	miR-21 act inconclusive, Nrf2 inh inconclusive (no result: ClpP mod)
Cc1ccc(-c2nc(CN3C(=O)CN=C(c4ccccc4Cl)c4cc(Cl)ccc43)c(C)o2)cc1	Nrf2 inh inconclusive (no result: IL2 activator)
O=C1NC(=O)N(Cc2ccco2)C(=O)/C1=C/C=C/c1ccco1	Nrf2 activator inconclusive
Cc1nc2ccccc2c(=O)n1-c1cccc(C(F)(F)F)c1	ClpP mod 28µM
COc1ccc(C(=O)NCc2cc3ccccc3n2C)cc1	Nrf2 inh inconclusive
C/C(=C\[C@@H](NP(=O)(c1ccccc1)c1ccccc1)c1ccccc1)CO[Si](c1ccccc1)(c1ccccc1)C(C)(C)C	Nrf2 inh inconclusive, A549 viability inconclusive (no result: miR-21 act)
Cc1ccc(C(=O)Nc2c(C(=O)Nc3ccc(C)c(C)c3)sc3nc(C)cc(C)c23)cc1	Nrf2 inh inconclusive (no result: IL2 activator)
O=C1NC(=O)N(Cc2ccccc2)C(=O)/C1=C\C=C\c1ccco1	Nrf2 inh 26µM, A549 viability inconclusive, Nrf2 activator inconclusive (no result: ClpP mod)
CCNc1cc(N2CCN(C)CC2)ccc1[N+](=O)[O-]	none (no result: ClpP mod)
